Bioassay records deposited in PubChem by National Center for Advancing Translational Sciences (NCATS).
Rows were chosen to be rich in hits. Some 12% of all compounds tested hit in one or more screens of this group.
Sfp inh = blocks B. subtilis Sfp PPTase activity; Biochemical Sfp PPTase activity, qHTS; Q9F4F7; AID 1490; actives 3.5% (n = 310,000); Potency, µM, for inactives: largest response in the series, negative = inhibition, hits mostly inhibitors;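 further: the enzyme is Sfp with the accession as filed and its product quenches rhodamine fluorescence; 0% = enzyme reaction without inhibitor and -100% = no enzyme wells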
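Fluorescence-quenching assay with 15 nM Sfp, 5 uM rhodamine-CoA and 12.5 uM BHQ-2-labelled ybbR peptide in pH 7.6 Hepes/MgCl2 buffer. Enzyme was pre-incubated with compound for 15 min at room temperature. Rate was taken from the 30-min fluorescence change (525/598 nm).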
PLK1 PBD inh = PLK1 (human) polo-box domain binding inhibition. P53350. Plk1 PBD binding of FITC phosphopeptide, fluorescence polarization. Potency, µM, inactives show max response, negative = inhibition, hits mostly inhibitors. actives 2.8% (n = 360,000); further: series mostly up to about 57 µM; on the % scale 0 is the no-effect control and ±100 the full control effect; nearly all actives have a fitted effect of over 65% in size
JMJD2A Tudor = JMJD2A Tudor domain (human) inhibition. Potency, µM (highest dose often 114 µM), inactives show at the top dose activity change, negative = inhibition, hits mostly inhibitors. actives 4.4% (n = 390,000). O75164. AlphaScreen JMJD2A-Tudor / H3K4me3 peptide binding; further: on the % scale 0 is the no-effect control and ±100 the full control effect; nearly all actives have a fitted effect of over 50% in size
Target sequence (O75164 whole entry, looked up, the tested form may be a part): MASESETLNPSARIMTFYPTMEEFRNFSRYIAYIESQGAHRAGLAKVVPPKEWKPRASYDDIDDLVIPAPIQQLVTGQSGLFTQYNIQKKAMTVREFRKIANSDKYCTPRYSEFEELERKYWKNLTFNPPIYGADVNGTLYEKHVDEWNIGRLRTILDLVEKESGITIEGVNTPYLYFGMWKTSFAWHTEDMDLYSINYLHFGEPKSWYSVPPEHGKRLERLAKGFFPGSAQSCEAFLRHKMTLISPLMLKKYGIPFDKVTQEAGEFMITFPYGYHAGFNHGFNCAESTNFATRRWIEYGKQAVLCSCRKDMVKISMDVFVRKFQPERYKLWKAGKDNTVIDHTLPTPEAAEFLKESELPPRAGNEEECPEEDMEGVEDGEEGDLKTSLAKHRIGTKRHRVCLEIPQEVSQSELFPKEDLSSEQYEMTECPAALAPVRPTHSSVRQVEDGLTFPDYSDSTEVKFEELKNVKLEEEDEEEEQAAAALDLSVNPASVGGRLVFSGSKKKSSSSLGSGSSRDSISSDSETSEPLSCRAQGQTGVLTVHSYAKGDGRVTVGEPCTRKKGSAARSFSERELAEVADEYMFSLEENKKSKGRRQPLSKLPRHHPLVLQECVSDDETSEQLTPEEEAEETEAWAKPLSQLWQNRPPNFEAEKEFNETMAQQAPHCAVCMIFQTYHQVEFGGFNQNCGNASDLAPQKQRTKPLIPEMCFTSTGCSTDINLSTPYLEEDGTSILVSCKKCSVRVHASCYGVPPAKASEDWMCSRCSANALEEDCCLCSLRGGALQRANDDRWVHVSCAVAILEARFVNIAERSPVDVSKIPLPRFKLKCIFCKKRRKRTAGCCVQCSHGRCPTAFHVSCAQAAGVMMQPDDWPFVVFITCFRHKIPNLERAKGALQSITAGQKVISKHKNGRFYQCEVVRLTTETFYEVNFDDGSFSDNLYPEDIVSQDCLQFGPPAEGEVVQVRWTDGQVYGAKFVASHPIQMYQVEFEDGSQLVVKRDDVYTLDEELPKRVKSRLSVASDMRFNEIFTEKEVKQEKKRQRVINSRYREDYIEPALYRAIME
G9a inh = inhibitors of human histone lysine methyltransferase G9a | actives 8.8% (n = 350,000) | G9a H3K9 monomethylation, AlphaScreen, 2 h | Potency, µM (top dose mostly 102 µM), for inactives: at the top dose activity, negative = inhibition, actives largely listed as inhibitors; further: on the % scale 0 is the no-effect control and ±100 the full control effect; nearly all actives have a fitted effect of over 75% in size
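Quantitative HTS format: methyltransferase activity on a biotin-tagged H3K9 peptide is measured by AlphaScreen, using a rabbit anti-monomethyl-H3K9 antibody with streptavidin donor and anti-IgG acceptor beads. Final levels are 20 nM enzyme, 500 nM peptide, 20 uM SAM; 2 h RT.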
BAZ2B inh = blocks human BAZ2B; actives 4.4% (n = 360,000); AID 504333; AlphaScreen BAZ2B-H3K14Ac peptide displacement; Potency, µM (series often up to 114 µM), for the others: at the top dose activity change, negative = inhibition, hits mostly inhibitors; further: on the % scale 0 is the no-effect control and ±100 the full control effect; nearly all actives have a fitted effect of over 60% in size
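BAZ2B 50 nM plus b-H3(5-23)K14Ac 50 nM, PBS pH 7.4/0.01% Tween-20, 30 min RT; compound added (max 110 uM), 30 min RT; streptavidin donor/Ni-chelate acceptor beads 10 ug/mL final, 20 min dark; AlphaScreen read.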
HP1b binding inh = HP1-beta chromodomain-methylated histone interaction inhibition. P83916. Potency, µM (titrated, usually from 114 µM), for the others: at the highest dose activity change, negative = inhibition, most hits filed as inhibitors. AlphaScreen HP1-beta / biotin-H3K9me3 peptide binding. actives 0.56% (n = 390,000). AID 540317; further: nearly all actives have a fitted effect of over 70% in size
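HP1-beta protein (50 nM final) preincubated 30 min at room temperature with biotinylated H3(1-18)K9me3 peptide (50 nM) in PBS pH 7.4, 0.01% Tween-20, then compound added for 30 min. AlphaScreen streptavidin donor/nickel chelate acceptor beads (10 ug/mL final), 30 min dark, luminescence read.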
The depositor's hits bear a star; ! = not confirmed by another sample; [ ] = dose if it differs, or a comment. The call rests on the fitted dose curve; in most records, active means well fitted curve in the direction sought with a large enough effect; inconclusive means small, poorly fitted or top-dose-only effect, or another doubt; inactive means no such curve, though single readings can be large; an effect the other way counts as inactive or inconclusive. Potency means the concentration at half of the fitted maximal effect.

For OC(CNCC1CCCO1)Cn1c2ccc(Cl)cc2c2cc(Cl)ccc21 (stereo not given) the results were Sfp inh 50µM*, PLK1 PBD inh -18%, JMJD2A Tudor -9%[57.1 µM], G9a inh 0%[2.33 µM], BAZ2B inh -35% and HP1b binding inh 18%.
For COc1cc(C(=O)Nc2nc(C)c(Cc3ccc4c(c3)OCO4)s2)cc(OC)c1OC the results were Sfp inh -86%, PLK1 PBD inh 9.5µM*, JMJD2A Tudor inconclusive, G9a inh 4µM*, BAZ2B inh -35% and HP1b binding inh inconclusive.
For CCCN1CCN(CC(=O)Nc2nnc(CC)s2)CC1 the results were Sfp inh -10%, PLK1 PBD inh 0%, JMJD2A Tudor 7.1µM*, BAZ2B inh -2% and HP1b binding inh 27%.
For Cn1cccc1C(=S)N=P(C1CCCCC1)(N1CCOCC1)N1CCOCC1 the results were Sfp inh -28%, PLK1 PBD inh -30%, JMJD2A Tudor 35µM*, G9a inh 8.9µM*, BAZ2B inh -28% and HP1b binding inh inconclusive.
`O=c1cc2nc(-c3ccccc3)nc(SCc3cccc(Br)c3)n2[nH]1` gave JMJD2A Tudor -18%, G9a inh 24%[59 µM], BAZ2B inh -26% and HP1b binding inh 29%.
For CCn1c(SCC(=O)Nc2ccccc2C(=O)OC)nnc1-c1ccoc1C the results were Sfp inh 3%, PLK1 PBD inh -9%, JMJD2A Tudor -16%, G9a inh -2%, BAZ2B inh 3% and HP1b binding inh 3%.
CCN(C(=O)Cn1nc(Cc2ccncc2)c2ccccc2c1=O)c1cccc(C(F)(F)F)c1 was read as JMJD2A Tudor -10%, G9a inh inconclusive, BAZ2B inh -8% and HP1b binding inh 57%.
`FC(F)(F)c1ccc(-c2n[nH]c(=S)o2)nc1` gave Sfp inh -1%, PLK1 PBD inh -4%, JMJD2A Tudor 0%, G9a inh 40µM*, BAZ2B inh -13% and HP1b binding inh 66%.
For Cc1nc(N)sc1C(=O)N/N=C/c1ccco1 the results were Sfp inh -1%, PLK1 PBD inh -1%, JMJD2A Tudor -3%, G9a inh 7%[59 µM], BAZ2B inh 0% and HP1b binding inh 33%.
Screening NC(=O)c1c(-c2cccs2)csc1N returned Sfp inh 40µM*, PLK1 PBD inh -18%, JMJD2A Tudor inconclusive, G9a inh -50%[12.7 µM], BAZ2B inh inconclusive and HP1b binding inh -12%.
Screening CCNS(=O)(=O)c1ccc(CCC(=O)NCc2cccnc2)cc1 returned Sfp inh 14%, PLK1 PBD inh 2%, JMJD2A Tudor 4%, G9a inh -8%, BAZ2B inh -9% and HP1b binding inh 45%.
Screening CCN(CC)C(=O)c1sc(NC(=O)c2nc3ncccn3n2)c(C(=O)OC)c1C returned JMJD2A Tudor -17%, G9a inh inconclusive, BAZ2B inh inconclusive and HP1b binding inh 27%.
`COc1cc(C=C2C(=O)OC(C)(C)OC2=O)cc(Cl)c1OCC(=O)Nc1ccccc1` gave Sfp inh 22%, PLK1 PBD inh inconclusive, JMJD2A Tudor inconclusive, G9a inh -3%, BAZ2B inh -25% and HP1b binding inh -17%.
For CCOC(=O)C(C)Sc1nc2c(c(=O)[nH]c(=O)n2C)n1C/C=C(/C)Cl (stereo not given) the results were Sfp inh 22µM*, PLK1 PBD inh 12µM*, JMJD2A Tudor inconclusive, G9a inh 7.1µM*, BAZ2B inh -5% and HP1b binding inh -80%.
Screening Cc1ccc2c(c1)c(N=Nc1cccc(C(=O)O)c1)c(O)n2C returned Sfp inh 13%, PLK1 PBD inh -20%, JMJD2A Tudor -12%, G9a inh 35µM*, BAZ2B inh inconclusive and HP1b binding inh -5%.
For O=C(Cn1c(=O)sc2ccccc21)NCc1ccccn1 the results were Sfp inh 17%, PLK1 PBD inh 21µM*, JMJD2A Tudor inconclusive, G9a inh -1%[59 µM], BAZ2B inh -5% and HP1b binding inh 13%.
For CCNC(=S)N(CCc1c(C)[nH]c2ccccc12)Cc1cc(OC)c(OC)c(OC)c1 the results were Sfp inh 1%, PLK1 PBD inh -8%, JMJD2A Tudor inconclusive, G9a inh 89µM*, BAZ2B inh 50µM* and HP1b binding inh -8%.
For CCOC(=O)C1CCN(Cc2ccccc2C(F)(F)F)CC1 the results were Sfp inh -20%, PLK1 PBD inh 1%, JMJD2A Tudor 2.8µM*, G9a inh 16µM*, BAZ2B inh 79µM* and HP1b binding inh inconclusive.
`O=C(O)CCN1C(=O)S/C(=C\c2cccnc2)C1=O` gave Sfp inh 11%, PLK1 PBD inh -11%, JMJD2A Tudor -11%, G9a inh 71µM*, BAZ2B inh inconclusive and HP1b binding inh 32%.
For CCOc1ccc(N2C(=O)CC(Sc3ncccn3)C2=O)cc1 (stereo not given) the results were Sfp inh 3%, PLK1 PBD inh -10%, JMJD2A Tudor -23%, G9a inh -17%[59 µM], BAZ2B inh 5% and HP1b binding inh 57%.
`CCc1cccc(NC(=O)CSc2ncccc2C(=O)Oc2ccccc2Cl)c1` gave JMJD2A Tudor -12%, G9a inh inconclusive, BAZ2B inh -17% and HP1b binding inh 40%.
COC(=O)c1ccc(-n2c(C)cc(/C=N/Nc3nc(C)cc(=O)[nH]3)c2C)cc1 was read as Sfp inh -18%, PLK1 PBD inh 1%, JMJD2A Tudor -12%[11.4 µM], G9a inh 28%[12.7 µM], BAZ2B inh inconclusive and HP1b binding inh 36%.
For CC1CN(Cc2nc3c(c(=O)n(C)c(=O)n3C)n2CCN2CCOCC2)CC(C)O1 (stereo not given) the results were Sfp inh -20%, PLK1 PBD inh -15%, JMJD2A Tudor -9%, G9a inh inconclusive, BAZ2B inh -8% and HP1b binding inh 55%.
Screening C=C(CC)C(=O)c1ccc(OCC(=O)O)c(Cl)c1Cl returned Sfp inh 20µM*!, PLK1 PBD inh inconclusive, JMJD2A Tudor -29%, G9a inh 71µM*, BAZ2B inh -30% and HP1b binding inh 18%.
For Cc1ccc(NC(=O)CN(C)S(=O)(=O)c2ccc3nc(C)sc3c2)c(C)c1 the results were JMJD2A Tudor 4%, G9a inh 13%[59 µM], BAZ2B inh 5% and HP1b binding inh 40%.
For CCOC(=O)c1cccc(OCC(O)CNCCOc2ccccc2F)c1 (stereo not given) the results were Sfp inh -22%, PLK1 PBD inh -11%, JMJD2A Tudor 18µM*, G9a inh 50µM*, BAZ2B inh inconclusive and HP1b binding inh 71µM*.
N#Cc1c(N2CCOCC2)nc(-c2ccco2)c2c1CCCC2 was read as Sfp inh 45µM*, PLK1 PBD inh -25%, JMJD2A Tudor 19%, G9a inh 22µM*, BAZ2B inh 21% and HP1b binding inh 59%.
